CHO-K1 Ca antag: counter-screen for M1 antagonists: effect in parental CHO-K1 cells | ATP-induced calcium, Fluo-8 fluorescence | inhibition, % at 3 µM | 360,000 tested, 0.6% active | AID 602250;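 active = inhibition above a per-plate cutoff, the plate's mean sample inhibition plus 3 SD, cut at about 24% in these data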;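 also: 0% = DMSO plus EC80 ATP and 100% = DMSO alone without ATP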
CHRM1 agonist: activates human CHRM1 receptor | CHO-K1 hM1, Fluo-8 calcium fluorescence, agonist mode; 0% DMSO, 100% acetylcholine EC100 | activation, % at 3 µM | 360,000 tested, 0.33% active | AID 588814;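 active = activation above the run's mean compound activation plus 3 SD, cut at about 16% in these data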;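 also: peak over basal fluorescence ratio within a 140 s kinetic read after compound addition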
Target sequence (P11229 whole entry, looked up): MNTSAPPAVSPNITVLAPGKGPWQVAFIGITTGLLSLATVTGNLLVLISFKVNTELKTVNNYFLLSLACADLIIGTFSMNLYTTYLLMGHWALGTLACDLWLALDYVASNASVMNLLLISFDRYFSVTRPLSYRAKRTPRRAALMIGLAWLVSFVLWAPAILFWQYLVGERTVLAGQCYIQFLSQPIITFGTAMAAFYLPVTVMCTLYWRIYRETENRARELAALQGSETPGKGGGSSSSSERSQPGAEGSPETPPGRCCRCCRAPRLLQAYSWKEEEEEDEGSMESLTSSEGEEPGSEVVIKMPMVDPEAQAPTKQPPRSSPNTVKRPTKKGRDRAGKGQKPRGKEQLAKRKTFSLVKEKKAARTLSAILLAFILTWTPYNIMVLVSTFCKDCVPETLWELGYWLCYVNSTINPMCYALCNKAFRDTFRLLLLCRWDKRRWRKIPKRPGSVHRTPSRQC
M1 PAM: human CHRM1 positive allosteric modulation | P11229 | CHO-K1 hM1, Fluo-8 calcium fluorescence, ACh EC20; 0% = ACh EC20, 100% = maximal ACh | activation, % at 3 µM | 360,000 tested, 0.088% active; in the data active = activation above about 19%, passing the limit was not always enough
CHO-K1 Ca PAM: M1 PAM counterscreen hit in parental CHO-K1 cells; activation, % at 3 µM; 360,000 tested, 0.02% active; AID 602247; ATP EC20, Fluo-8 calcium fluorescence; 0% at ATP EC20, 100% at ATP max;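 active = activation above the run cutoff, the mean activation of all test compounds plus 3 SD, cut at about 40% in these data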;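 also: peak over basal fluorescence ratio in a 140 s read after ATP addition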
CHO-K1 Ca ag: nonselective activator or artifact in parental CHO-K1 cells; Fluo-8 calcium fluorescence; scaled to maximal ATP response, vehicle zero; activation, % at 3 µM; 360,000 tested, 0.48% active; in the data active = activation above about 15%;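 also: untransfected CHO-K1 host cells lacking M1 receptor as counterscreen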
CHRM1 antagonist: antagonists of human M1 muscarinic receptor; 360,000 tested, 1.3% active; inhibition, % at 3 µM; P11229; CHO-K1 hM1, Fluo-8 calcium fluorescence, ACh EC80 antagonist;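 active = percent inhibition above its own plate's cutoff, namely the mean of that plate's compound wells plus 3 SD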;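 also: peak over basal fluorescence ratio during 140 s after agonist addition; 0% = ACh EC80 plus DMSO and 100% = DMSO alone without agonist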
Numbers without * were called inactive. An excerpt weighted towards active compounds, which were near 2.3% of everything screened.

SMILES | CHO-K1 Ca antag | CHRM1 agonist | M1 PAM | CHO-K1 Ca PAM | CHO-K1 Ca ag | CHRM1 antagonist
CCOc1ccc(N(CC(=O)NC2CCCCC2)C(=O)Cn2nnc(-c3ccc(C)o3)n2)cc1 | -32.2 | 0.6 | 2.2 | -1.7 | -0.7 | -11.7
C[C@@H]1CN([C@@H](C)CO)C(=O)CCCn2nncc2CO[C@@H]1CN(C)C(=O)Nc1ccnc(N2CCOCC2)c1 | -2.3 | -6.8 | 12.2 | 3.6 | 0.5 | -16.0
CC(OC(=O)/C(C#N)=C/c1ccc(N(C)C)cc1)C(=O)N(C)c1ccccc1 (stereo not drawn) | 13.3 | 13.3 | -16.9 | -17.0 | 15.5* | 23.9
Cc1c(CN2CCCCC2)c(O)n(CCCO)c(=O)c1C#N | -14.8 | 6.9 | -6.0 | 24.0 | 0.8 | 36.1*
CC1=NNC(=O)/C1=C\c1cn(-c2ccccc2)nc1-c1ccccc1 | 18.5 | 0.9 | -7.6 | 5.2 | 3.3 | 33.3*
O=C1C2C3C=CC(CC3)C2S(=O)(=O)C2C3C=CC(CC3)C12 (stereo not drawn) | -10.4 | -4.3 | 8.1 | 24.2 | 1.0 | -17.8
O=C(COC(=O)c1cc(=O)[nH]c2ccccc12)NC(=O)c1ccccc1 | 1.8 | -2.2 | 7.8 | 19.1 | 0.3 | -5.3
O=c1c2cn(Cc3ccc(F)cc3)c3ccccc3c-2nn1Cc1ccc(F)cc1 | -8.4 | -0.7 | 4.6 | -6.0 | 0.5 | -6.9
O=C(c1ccco1)N(CCC(c1ccccc1)c1ccco1)Cc1ccc(F)cc1 (stereo not drawn) | -8.4 | -2.8 | 1.7 | 1.2 | 0.8 | 0.6
c1ccc(-c2csc3ncnc(NCCCN4CCOCC4)c23)cc1 | -2.6 | -4.4 | 5.5 | 2.0 | 3.3 | -3.6
Cc1cc(C)n2nc(S(=O)(=O)N(CC(C)C)CC(C)C)nc2n1 | 25.5* | -4.2 | -5.5 | -8.5 | -0.2 | 6.4
CC1CCCCC1NC(=O)CSc1ccsc1[N+](=O)[O-] (stereo not drawn) | -4.8 | -9.9 | 9.8 | 22.1 | 2.2 | -7.6
COc1ccc(S(=O)(=O)Nc2ccc(Cc3ccncc3)cc2)cc1OC | 10.9 | -6.5 | -3.6 | -10.3 | 12.5 | 2.0
O=c1[nH]c2ccc(S(=O)(=O)N3CCC(Cc4ccccc4)CC3)cc2o1 | 23.9* | -4.5 | -11.4 | -6.9 | 0.8 | 25.8
COc1ccc(NC(=O)C(=O)NCC2CCCN2S(=O)(=O)c2cc(C)ccc2C)cc1 (stereo not drawn) | 51.7* | -4.5 | 3.2 | 11.9 | 0.5 | -12.9
Cc1noc(C)c1S(=O)(=O)N(C)C[C@H]1Oc2ccc(NC(=O)Cn3cnnn3)cc2C(=O)N([C@H](C)CO)C[C@@H]1C | -12.8 | -4.3 | 2.3 | -4.4 | 0.2 | -0.8
CCCNS(=O)(=O)c1cccc(C(=O)OCc2cc(=O)oc3cc(OC)ccc23)c1 | 0.7 | -3.2 | -16.8 | 1.9 | 15.8* | 21.3
FC(F)(F)c1cnc(N2CCN(C(=S)NCc3ccccc3)CC2)c(Cl)c1 | -10.3 | -3.2 | -9.1 | 7.7 | 3.4 | 3.5
CCCCSCCCNC(=O)c1ccc2c(c1)N(CC)C(=O)c1ccccc1S2=O (stereo not drawn) | -14.3 | -10.1 | 0.7 | 4.4 | -0.8 | -11.8
CN(C)S(=O)(=O)n1cc(/C=C(\NC(=O)c2ccccc2F)C(=O)N2CCCC2)c2ccccc21 | -4.0 | -0.4 | 2.5 | 4.7 | 0.1 | -2.2
COc1cccc(CN(C)C(=O)c2cccc(S(=O)(=O)N3CCN(c4ccc(F)cc4)CC3)c2)c1OC | 10.8 | -2.4 | -10.3 | -21.7 | 9.7 | 28.1*
CC(CN1CCOCC1)OC(=O)C(C)(c1ccccc1)c1ccccc1 (stereo not drawn) | -4.3 | -6.7 | -18.7 | -3.0 | 0.0 | 17.5
O=C(CN1CCN(Cc2ccccc2Cl)CC1)N/N=C/C=C/c1ccccc1[N+](=O)[O-] | 27.3* | -7.1 | -8.7 | -12.5 | 1.0 | 15.6
COC(=O)c1sccc1NC(=O)c1cc(-c2cc(C)ccc2C)nc2ccccc12 | 2.6 | -4.1 | -0.9 | -11.6 | -0.1 | 2.1
CCc1cc(=O)oc2cc(C)cc(OC(C)C(=O)NC3CCN(Cc4ccccc4)CC3)c12 (stereo not drawn) | -11.8 | 22.8* | -6.9 | -5.1 | 0.3 | 12.1
SMILES | CHO-K1 Ca antag | CHRM1 agonist | M1 PAM | CHO-K1 Ca PAM | CHO-K1 Ca ag | CHRM1 antagonist
CCc1nnc(SCC(=O)NC2CCCCC2)nc1CC | -19.6 | -4.4 | 14.6 | 28.4 | 1.2 | -13.3
CN(C)c1ccc(/C=C/C(=O)c2ccc3c(c2)OCO3)cc1 | 20.6 | 52.6* | -13.1 | -6.0 | 45.9* | 40.9*
NC(=O)c1cc(S(=O)(=O)Nc2ccc(OC(F)(F)F)cc2)cs1 | 7.3 | 2.2 | -13.0 | 8.2 | 10.1 | 20.8
O=C1CCCC2=C1C1c3ccccc3C(=O)N1c1ccc(C(=O)c3ccccc3)cc1N2 (stereo not drawn) | 24.2* | -2.8 | -0.8 | -1.3 | 2.8 | 8.2
O=C1Nc2c(Cl)cc(Cl)cc2C1=O | -6.8 | 16.2* | 3.4 | 7.6 | 1.4 | -14.0
Cc1ccc(OCC(=O)N/N=C2/SCC(=O)N2Cc2ccccc2)cc1 | 25.0* | -2.3 | 1.4 | -15.0 | -0.1 | -5.8
Cc1ccc(-n2cc(-c3ccccc3)c3c(N4CCOCC4)ncnc32)cc1 | 6.8 | -2.7 | -12.3 | -3.8 | 4.2 | 43.0*
O=C(NCc1ccccn1)C1CCCN(S(=O)(=O)c2cc(Cl)ccc2Cl)C1 (stereo not drawn) | -5.3 | -3.1 | 7.6 | 4.8 | 0.3 | -5.1
Cc1cc(C)c2c(n1)nn1c(N3CCN(c4ccccc4)CC3)cc(C)nc21 | 33.2* | -5.7 | -5.8 | -9.6 | -0.7 | 18.6
CCc1ccc(OCCCCN(C)Cc2ccccc2)cc1 | 11.9 | -7.5 | -22.8 | 13.8 | 0.9 | 33.5*
CCOC(=O)C1(Cc2ccccc2)CCN(Cc2cn(CC(=O)OC)c3ccccc23)CC1 | -12.2 | -6.3 | 3.9 | 23.1 | 0.8 | -5.2
O=c1cc(O)c(-c2ccc(Cl)cc2)c(Cl)[nH]1 | -2.6 | -3.4 | 12.0 | 8.3 | 0.4 | -19.7
O=c1c2ccc([N+](=O)[O-])cc2ncn1CCOc1ccccc1 | 4.0 | -0.6 | -11.9 | -1.0 | 6.5 | 36.4*
CCOC(=O)C1C(=O)CC(C)(O)C(C(=O)OCC)C1c1ccc(N(CC)CC)cc1 (stereo not drawn) | -1.1 | -4.3 | 9.0 | 9.2 | 0.5 | -28.6
COc1cccc(CN2CCc3ccc(NC(=O)CCc4ccc(C)cc4)cc3C2)c1O | 5.9 | 0.6 | -14.8 | 10.9 | 13.1 | 38.4*
CCC1=NN(C(=O)c2ccc(Cl)cc2)C(O)(c2ccc(C)cc2)C1 (stereo not drawn) | -1.9 | -2.0 | 9.2 | 3.5 | 0.3 | -7.0
CC1(C(=O)NS(=O)(=O)C2CC2)CCCN(C(=O)c2cc3ccccc3s2)C1 (stereo not drawn) | -6.4 | 0.5 | 9.6 | -3.9 | -0.4 | -3.9
O=C(O)C(=Cc1cccc([N+](=O)[O-])c1)c1ccccc1 | -17.3 | 0.7 | -2.2 | 15.3 | 0.1 | -1.5
CC1(C(=O)Nc2cnc3ccccc3c2)CCN1Cc1cc2ccccc2o1 (stereo not drawn) | 34.8* | -5.3 | -8.7 | -16.2 | 2.7 | 9.7

Screens (PubChem BioAssay)
